Compounds with a hit are over-represented: about 1.9% of the library has one in this group of screens.
Measles CPE: protection of cells from measles virus; Measles virus-infected cells, CPE protection, absorbance; protection (pct of control), % at 4 µM; 1.5% of 140,000 active; AID 841; in the data active = protection mostly above about 24%, no sharp cut-off; inactive = mostly below about 26%
sdo1 growth: compounds rescuing growth of sdo1-depleted yeast, bone marrow failure model | S. cerevisiae sdo1-depleted JHY4D growth rescue, OD600 30 h; hits give high values; pdr5 snq2 efflux-pump mutant strain | z-score at 10 µM | 0.21% of 140,000 active | AID 817;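 active = z-score above 3 at both the 24 hr and the 30 hr optical density reads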
sEH inh: blocks human soluble epoxide hydrolase activity; recombinant human sEH enzymatic activity assay; inhibition, % at 2 µM; 0.34% of 91,000 active; in the data active = inhibition above about 80%
sEH activator: soluble epoxide hydrolase (human) activation. P34913. purified human sEH enzymatic activity, activator screen. activation, % at 2 µM. 0.04% of 91,000 active; in the data active = activation above about 37%
SDO1 rescue DR: SDO1-depleted yeast growth rescue confirmation. shares compounds with sdo1 growth. S. cerevisiae JHY4D (SDO1-depleted) growth rescue, OD600, 30 h; hits give high values; efflux-deficient strain, SNQ2 and PDR5 mutated. OD recovery (test concentration not listed). 44% of 440 active;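 active = yeast growth recovered at 30 hours, either rising with dose fitted slope above 0.001 or with average optical density gain above 0.07, some results past the limit were not filed as active; inactive = growth falling with dose or no effect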
Hits are given with their value; - = inactive; . = no result shown.

SMILES	Measles CPE	sdo1 growth	sEH inh	sEH activator	others
CN(C(=O)Oc1ccc(Cl)c2cccnc12)c1ccccc1	31	-	.	.
O=C(N/N=C/c1c(O)n(CCC2=CCCCC2)c(=O)[nH]c1=O)c1ccccc1	-	-	.	.
Cc1ccc(C)c(OCC(=O)N2CCCN(C)CC2)c1	-	-	.	.
O=C(NCc1ccc(C(=O)N2CCC3(CC2)OCCO3)cc1)c1cccc(Br)c1	26	-	-	-
CCC(CC)NC1CCCCC1OC (stereo not given)	26	-	.	.
C1=C(CCNCc2ccccc2)CCCC1	35	-	-	-
CN1CC=C2C(C#N)=C(N)C(C#N)(C#N)C(c3ccncc3)C2C1 (stereo not given)	45	-	-	-
Cc1cc(C)nc(-n2c(C)nc3cc(Cl)ccc3c2=O)c1	-	-	-	-
O=C(c1ccccc1)C(CN1CCCC1)c1ccccc1 (stereo not given)	22	-	.	.
CCOC(=O)C(O)(c1ccc(NC(=O)NC2CCCCC2)cc1)C(F)(F)F (stereo not given)	-	-	95	-
C[C@H]1CCC[C@@H](O)CCC/C=C/c2cc(O)cc(O)c2C(=O)O1	117	-	-	-
CCOC(=O)C(O)(c1ccc(N(C)C(=O)COc2ccccc2)cc1)C(F)(F)F (stereo not given)	.	.	-	-
CCOC(C(=O)OCCC[N+](C)(CC)CC)(c1ccccc1)c1ccccc1	-	-	-	-
CCN1CCN(C(=O)COc2ccc3c(c2)C(=O)CC2(CCN(C(C)=O)CC2)O3)CC1	-	-	-	-
CN1CCN(Cc2ccccc2Sc2ccccc2)CC1	-	-	.	.
Cc1ccc2nc3c(cc2c1)CC1(C(=O)N(C)C(=O)N(C)C1=O)C1COCCN31 (stereo not given)	-	-	-	-
O=C(Cc1ccccc1)OCCN1CCCCC1	-	-	-	-
CCOC(=O)c1ccc(N=Cc2c(O)n(-c3ccccc3F)c(=S)[nH]c2=O)cc1	-	-	.	.
O=c1[nH]c(=O)n(CCC2=CCCCC2)c(O)c1C=NCCCn1ccnc1	-	-	-	-
CC/C(=N\N1CCN(C)CC1)c1c(O)[nH]c(=O)[nH]c1=O	-	-	.	.
CN(C)CCN=Cc1c(O)n(CCC2=CCCCC2)c(=O)[nH]c1=O	33	-	-	-
Cc1ccc2nc3c(cc2c1)CC1(C(=O)N(C)C(=O)N(C)C1=O)C1CCCCN31 (stereo not given)	34	-	-	-
Cc1sc2c(c1C)C(c1ccc(C(C)(C)C)cc1)=NCC(=O)N2CC(=O)Nc1nccs1	54	-	-	-
COc1ccccc1N=Cc1c(O)n(C)c(=O)n(C)c1=O	-	3.2	-	-	SDO1 rescue DR=0.083
CCN(CC)CCOC(=O)c1ccc(N=Cc2c(O)[nH]c(=O)[nH]c2=O)cc1	60	-	-	-
SMILES	Measles CPE	sdo1 growth	sEH inh	sEH activator	others
CS(=O)(=O)NCc1nnc2n1-c1ccc(Cl)cc1C(c1ccccc1)=NC2	28	-	.	.
O=S(=O)(c1ccc(Cl)cc1)N1CN2CCN(C2)C1	-	-	-	-
CCc1sc(C(=O)N2CCC3(CC2)OCCO3)cc1Br	-	-	.	.
Nc1ccccc1N=Cc1c(O)n(CCC2=CCCCC2)c(=O)[nH]c1=O	-	7.4	-	-	SDO1 rescue DR=-
CC1CCC/C=C/C2CC(O)CC2C(O)/C=C/C(=O)O1 (stereo not given)	-	-	-	-
O=C(c1cc(-c2cccnc2)nc2ccc(Cl)cc12)N1CCC2(CC1)OCCO2	-	-	-	-
CCCCN1C(=O)NC(=O)/C(=C/c2cnc(SC)nc2)C1=O	51	-	-	-
Cc1nonc1-c1nc(-c2nonc2N)n[nH]1	-	-	-	-
Cc1ccc(-c2nc(CS(=O)CC(=O)N3CCC4(CC3)OCCO4)c(C)o2)cc1 (stereo not given)	-	-	-	-
COc1cc(OC)cc(-n2nc(C(=O)N3CCC4(CC3)OCCO4)c3ccccc3c2=O)c1	52	-	.	.
C[N+]1=C(/C=C/Nc2ccccc2)C(C)(C)c2ccccc21	-	6.2	.	.	SDO1 rescue DR=0.14
CCS(=O)(=O)NCc1nnc2n1-c1ccc(Cl)cc1C(c1ccccc1)=NC2	-	-	.	.
CC[N+](C)(CC)CCCOC(=O)C(O)(c1ccccc1)C1CCCCC1 (stereo not given)	32	-	-	-
NC(=O)CN1CC(c2ccccc2)CC1=O (stereo not given)	39	-	-	-
Cc1ccc(S(=O)(=O)NC(Cc2cnc[nH]2)C(=O)O)cc1 (stereo not given)	-	-	.	.
C[C@@H]1C(=O)O[C@@H]2[C@H](O)C34[C@@H]5OC(=O)C3(O[C@H]3OC(=O)[C@H](O)C34[C@H](C(C)(C)C)[C@H]5O)[C@@]12O (stereo not given in full)	20	-	.	.
Cc1cccc(N2C(=O)/C(=C/c3ccc(CN(CCC#N)S(C)(=O)=O)o3)C(=O)NC2=S)c1	-	-	-	-
